Bioassay records as filed in PubChem BioAssay.
TDP1 cell CPT – qHTS for Inhibitors of human tyrosyl-DNA phosphodiesterase 1 (TDP1): qHTS in cells in presence of CPT; chicken DT40 Tdp1-/-;hTDP1 cells + 20 nM CPT, ATP luminescence, 48 h; Potency, µM (doses to about 46.2 µM), without a hit: at the highest dose activity change, negative = growth inhibition, usual class: inhibitors; actives 12% (n = 420,000); also: potency is read from the fitted curve at half-maximal effect; % is scaled to controls: 0 for no effect and ±100 for the full control effect; nearly all actives have a fitted effect of over 55% in size
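Chicken DT40 Tdp1-/- cells complemented with human TDP1, 400 cells/well, exposed to compounds plus 20 nM camptothecin for at least 48 h at 37 C; viability read as ATP content by CellTiter-Glo luminescence.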
IL-1B inflam inh – qHTS for Inhibitors of Inflammasome Signaling: IL-1-beta AlphaLISA Primary Screen; activity change, % at 57.5 µM; THP-1 LPS/ATP IL-1B secretion, AlphaLISA, 16 h; active compounds read low; actives 4.7% (n = 360,000); AID 743279, 2014; in the data active = activity change below about -50%; inconclusive = mostly about -30% to -49%; also: % is scaled to controls: 0 for no effect and ±100 for the full control effect
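THP-1 cells pretreated 1 hr with compounds (up to 57.5 uM final), then stimulated with LPS (250 ng/mL final) plus ATP (1.25 mM final); secreted IL-1B measured by AlphaLISA after 16 hr, decreased signal indicating inhibition.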
MCF10A rerep – A quantitative high throughput screen for small molecules that induce DNA re-replication in MCF 10a normal breast cells; actives 2.9% (n = 350,000); Potency, µM (doses to about 46.1 µM), without a hit: at the highest dose activity, positive = re-replication, actives largely listed as activators; MCF 10A DNA re-replication, Hoechst nuclear intensity, 48 h; also: potency is read from the fitted curve at half-maximal effect; % of control where 0% means no effect; nearly all actives have a fitted effect of over 50% in size
BCR signal inh – qHTS Assay to Find Inhibitors of Chronic Active B-Cell Receptor Signaling. Potency, µM (doses to about 46.1 µM), inactives show at the top dose activity change, negative = inhibition, hits mostly inhibitors. AID 493014, 2011. ABC-DLBCL IkBa-CBG/CBR reporter, luminescence ratio, 4 h. actives 0.05% (n = 340,000); active = well fitted inhibition curve with a large enough effect in the signal ratio, with a control signal flat, not every such curve was filed as active; inconclusive = small, poorly fitted or top-dose-only effect, or effect the other way, or a change in a side signal; the % refers to the signal ratio;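 also: potency is read from the fitted curve at half-maximal effect; plate controls were basal doxycycline-induced cells for no effect and cells given 10 µM MG132 for full effect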
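TMD8 human ABC-DLBCL cells with doxycycline-inducible IκBα–green luciferase fusion and unfused red luciferase, in 0.5% FBS medium; compounds up to 46 uM, 4 h at 37C. Green/red luminescence ratio, filter-overlap corrected, fitted to concentration-response curves.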
TDP1 cell noCPT – qHTS for Inhibitors of human tyrosyl-DNA phosphodiesterase 1 (TDP1): qHTS in cells in absence of CPT | DT40 Tdp1-/- hTDP1 cells, no CPT, ATP luminescence, 48 h | Potency, µM (titrated, usually from 46.2 µM), for the others: at the highest dose activity change, negative = growth inhibition, most hits filed as inhibitors | actives 15% (n = 420,000) | AID 686978, 2013; also: potency is read from the fitted curve at half-maximal effect; % is scaled to controls: 0 for no effect and ±100 for the full control effect; nearly all actives have a fitted effect of over 55% in size
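Cells were dispensed at 400 per well, compounds added by pin tool, plates incubated ≥48 hr at 37 °C, then CellTiter-Glo added for 30 min at room temperature before luminescence reading. Line: DT40 Tdp1-/- complemented with hTDP1; camptothecin omitted.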
SW480 rerep – A quantitative high throughput screen for small molecules that induce DNA re-replication in SW480 colon adenocarcinoma cells; Potency, µM (titrated, usually from 46.1 µM), for the others: at the top dose re-replication activation, most hits filed as activators; SW480 DNA re-replication, Hoechst DNA content imaging, 48 h; actives 1.8% (n = 340,000); also: potency is read from the fitted curve at half-maximal effect; % of control where 0% means no effect; nearly all actives have a fitted effect of over 55% in size
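DNA re-replication was detected as more nuclei of elevated Hoechst intensity after 48 hr exposure to compound (23 nL pinned per well of 250 cells).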
Numbers without * were called inactive; u = inconclusive; x = no result given. Compounds with a hit are over-represented: about 19% of the library has one in this group of screens. Unless noted, calls follow the shape of the dose curve; as a rule, active = well fitted curve in the direction sought with a large enough effect; inconclusive = small, poorly fitted or top-dose-only effect, or another doubt; inactive = no such curve, though single readings can be large; an effect the other way counts as inactive or inconclusive.

SMILES	TDP1 cell CPT	IL-1B inflam inh	MCF10A rerep	BCR signal inh	TDP1 cell noCPT	SW480 rerep
COc1cc2c(c(OC)c1OC)-c1ccc(SC)c(=O)cc1C(NC=O)CC2 (configuration not stated)	0.13µM*	30	u	x	0.16µM*	u
COc1ccc(-c2cc3ccc(O)c(CN4CCCC(C)C4)c3oc2=O)cc1 (configuration not stated)	u	x	x	x	16µM*	x
COc1ccc(C(=O)NNC2=Nc3cccc4cccc2c34)cc1	-20%	8	u	4%	-24%	7%
Cc1ccc(Nc2nc(N)nc(CN3CCN(c4ccccc4)CC3)n2)cc1Cl	u	u	18µM*	0%	18µM*	10%
Cc1ccc(-c2cc3nn(-c4ccccc4)c(N)c3c(=O)o2)cc1	u	-56*	16%	-6%	21µM*	u
CN(c1ccccc1)S(=O)(=O)c1cccc(NC(=O)c2ccncc2)c1	6.5µM*	5	3%	1%	8.2µM*	-8%
Cc1ccc(NC(=O)c2cc3c(=O)[nH]c4ccccc4c3n2C)cc1F	u	x	x	x	-26%	x
CCOC(=O)Cc1csc(NC(=O)c2sc3nc4c(C)cc(C)cc4cc3c2N)n1	u	12	u	-1%	18µM*	12%
O=C(CNC(=O)c1ccccc1)Oc1cccc(Cl)c1	9%	12	18%	x	5%	-3%
C=CC[C@@H](CC(=O)N[C@@H](CO)Cc1ccccc1)C(=O)N[C@@H](COC(=O)[C@@H](CC=C)CC(=O)OC(C)(C)C)Cc1c[nH]c2ccccc12	21µM*	-21	-2%	-1%	13µM*	u
CCc1nc(N)c(C#N)c(-c2ccc(OC)c(OC)c2)c1C	-16%	94	-1%	u	u	-1%
Cn1c(=O)c2c(nc3n(-c4ccc(O)cc4)c(-c4ccc(Br)cc4)cn23)n(C)c1=O	-11%	x	x	x	-6%	x
C=CC[C@H](CC(=O)OC(C)(C)C)C(=O)OC[C@@H]1CCCN1C(=O)[C@@H](CC=C)CC(=O)NCCO	u	-5	-1%	u	-16%	-2%
COc1ccc(C(=O)CC(=O)C(=O)Nc2cc(C)ccc2C)cc1	-103%	49	5%	-2%	u	u
COc1ccc2nc3cc(Cl)ccc3c(Nc3cc(C(C)C)c(O)cc3C)c2c1	23µM*	-90*	u	u	u	u
CCOC(=O)c1c(C)[nH]c(C)c1C(=O)COC(=O)Cc1ccc(OC)c(OC)c1	3%	9	15%	-1%	-18%	-7%
O=c1oc2ccccc2c(N2CCC(c3ccccc3)CC2)c1[N+](=O)[O-]	-22%	-9	1%	u	u	-11%
Cc1ccc(NC(=O)COC(=O)c2cc(=O)c3ccccc3o2)cc1F	-14%	-5	-7%	-5%	27%	5%
CNc1cnn(-c2ccccc2)c(=O)c1Cl	u	4	-52%	-2%	u	-3%
CCC(=O)Nc1ccc(Br)cn1	-2%	-18	14%	8%	-22%	-1%
N#C/C(=C(/O)c1ccc2c(c1)OCO2)c1nc2cc(C(F)(F)F)ccc2s1	10µM*	-54*	10%	u	15µM*	u
CC(=O)N1CCN(c2ccccc2NC(=O)Cc2ccc(Cl)cc2)CC1	-27%	-11	2%	4%	u	-6%
CCOc1ccc(NC(=O)Cn2c(=O)n(CCCCC(=O)NCc3ccc4c(c3)OCO4)c(=O)c3ccccc32)cc1	u	x	x	x	-24%	x
CC[C@]12c3[nH]c4ccc(OC)cc4c3CCN1C(=O)C(CC(=O)NCCCn1ccnc1)C[C@@H]2C(=O)N1CCN(C(=O)c2ccco2)CC1 (some centres not stated)	17%	-6	-4%	0%	-4%	-9%
COC(=O)c1scc(-c2ccc(C)cc2)c1S(=O)(=O)Nc1ccc(N(C)C)cc1	16µM*	x	x	x	15µM*	x
SMILES	TDP1 cell CPT	IL-1B inflam inh	MCF10A rerep	BCR signal inh	TDP1 cell noCPT	SW480 rerep
COc1ccc(/C=N/NC(=O)CCC(=O)Nc2ccc(Br)cc2)c(OC)c1	u	-75*	u	-2%	u	6%
O=c1cc(COc2ccc(Cl)cc2Cl)nc2scc(-c3ccccc3)n12	-4%	x	x	x	-29%	x
O=C(c1ccco1)N1CCC2(CC1)CCN(c1ccncc1)CC2	u	x	x	x	21µM*	x
Clc1ccccc1OCCn1ccnc1	-17%	0	-7%	x	u	-1%
O=[N+]([O-])c1ccc(Sc2nccn2Cc2ccccc2)c([N+](=O)[O-])c1	6.5µM*	-108*	21µM*	u	5.8µM*	u
Cc1ccc(C(C(=O)NC2CCCCC2)N(C(=O)c2csnn2)C2CC2)cc1 (configuration not stated)	u	6	-1%	1%	u	6%
Cc1cccc(C)c1OCC(O)CN (configuration not stated)	-2%	-59*	3%	-1%	-13%	0%
CC(C)(C)Cc1c(-c2cccc(Br)c2)nc2ccc(Br)cn12	u	-14	x	x	u	x
CCOC(=O)[C@]12CCC=C1N(Cc1ccc3c(c1)OCO3)C(=O)[C@H](CC(=O)NCc1cccs1)C2	u	-8	x	x	u	x
CN(CC(=O)Nc1ccccc1Br)C(=O)c1cc2c(s1)CCCCC2	u	-2	u	u	u	-13%
COC(=O)c1cc2oc3ccccc3c2n1CC(=O)Nc1ccc(C)cc1Cl	-19%	x	x	x	-16%	x
CCc1ccc(/C=C2\Oc3ccc(C(=O)OC)cc3C2=O)cc1	-13%	23	0%	-4%	u	-2%
O=C(NCc1ccc(Cl)cc1)c1cc2ccccc2o1	-22%	x	x	x	-6%	x
CCN(CC)CCC12CC(C)OC1=Nc1ccccc1NC2=O (configuration not stated)	-11%	37	x	x	-4%	x
O=C(CSc1nnc(SCc2ccccc2)s1)N/N=C/c1ccc(Cl)cc1Cl	-24%	0	u	-6%	u	-6%
